{"source": "PubChem BioAssay AID1851", "about": "(National Center for Advancing Translational Sciences (NCATS), 2009)", "note": "“And” between values parts separate entries of the source, which are not always exact repeats. Equal entries are not always repeated. Screen size: about 16,000 compounds; about 2,600 (16%) were called active. About 20% were inconclusive and are not listed. The call rests on the fitted dose curve; in most records, active means well fitted curve in the direction sought with a large enough effect; inconclusive means small, poorly fitted or top-dose-only effect, or effect the other way; inactive means no such curve, though single readings can be large or run the other way. Not all results are given here. More than one record can exist for a structure, and the calls need not agree. On the % scale 0 is the no-effect control and ±100 the full control effect."}
{"biological_target": "Cytochrome P450 2D6 (Homo sapiens) (UniProt P10635)", "sequence (P10635 whole entry, looked up)": "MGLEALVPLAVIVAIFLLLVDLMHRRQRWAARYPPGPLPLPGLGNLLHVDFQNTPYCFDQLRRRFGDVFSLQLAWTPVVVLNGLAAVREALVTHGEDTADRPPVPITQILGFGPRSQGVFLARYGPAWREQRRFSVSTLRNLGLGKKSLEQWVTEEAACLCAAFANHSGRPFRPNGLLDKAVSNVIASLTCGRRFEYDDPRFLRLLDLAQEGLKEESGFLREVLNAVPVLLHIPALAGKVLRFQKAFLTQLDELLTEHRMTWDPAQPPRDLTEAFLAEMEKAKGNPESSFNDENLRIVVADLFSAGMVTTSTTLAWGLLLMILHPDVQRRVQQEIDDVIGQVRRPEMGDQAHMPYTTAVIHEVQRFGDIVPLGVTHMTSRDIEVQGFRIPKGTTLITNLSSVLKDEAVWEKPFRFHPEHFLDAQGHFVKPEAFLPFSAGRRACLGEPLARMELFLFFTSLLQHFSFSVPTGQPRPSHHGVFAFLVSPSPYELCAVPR", "experiment": "Cytochrome panel assay with activity outcomes", "conditions": "recombinant CYP, pro-luciferin dealkylation, luminescence, p450-cyp2d6; series mostly up to 57.1 µM"}
{"smiles": "Cc1ccc(N=CC2=C(O)CC(c3ccco3)CC2=O)cc1", "note": "(stereo unspecified)", "AC50": "inactive"}
{"smiles": "COc1ccc(C(=O)Nn2cnc3ccccc3c2=O)c(OC)c1", "AC50": "inactive"}
{"smiles": "CN1C(=O)C[C@H](c2ccccc2)C1=O", "activity, negative = inhibition": "4% [at 25.6 µM] (inactive)"}
{"smiles": "Cn1cc(-c2nc3cncnc3n(Cc3ccc(F)cc3)c2=O)c2ccccc21", "AC50": "inactive"}
{"smiles": "Cn1cnc2c(NCc3ccccc3)nc(NCCO)nc21", "AC50": "1.26 µM (active)"}
{"smiles": "Cc1ccc2c(C)nc(Nc3nc(CSc4nc5ccccc5[nH]4)cc(=O)[nH]3)nc2c1", "AC50": "3.55 µM (active)"}
{"smiles": "N#CC1(Nc2ccc(-c3ccc(NC4(C#N)CCCC4)cc3)cc2)CCCC1", "activity, negative = inhibition": "8.6% [at 11.4 µM] (inactive)"}
{"smiles": "CCCNS(=O)(=O)c1ccc(OCC(=O)OC)cc1", "AC50": "inactive"}
{"smiles": "Cc1c(Br)c([N+](=O)[O-])nn1CC(=O)NCc1ccccn1", "AC50": "inactive"}
{"smiles": "CC(C)NC1(C(N)=O)CCN(Cc2ccccc2)CC1", "AC50": "0.631 µM (active)"}
{"smiles": "O=C1NCN(c2ccccc2)C12CCN(CCCC(c1ccc(F)cc1)c1ccc(F)cc1)CC2", "AC50": "10 µM (active) and 1.58 µM (active)"}
{"smiles": "Nc1ccccc1S(N)(=O)=O", "AC50": "inactive"}
{"smiles": "CC[C@](N)(CCC(=O)O)C(=O)O", "AC50": "inactive"}
{"smiles": "NC1(C(=O)O)CC(C(=O)O)C1", "note": "(stereo unspecified)", "AC50": "inactive"}
{"smiles": "CN(C)c1ccccc1CN1CCCN(Cc2ccccc2N(C)C)C1c1ccncc1", "AC50": "1.26 µM (active)"}
{"smiles": "CCOC(=O)Nc1ccc(C)cc1NC(=O)OCC", "AC50": "inactive"}
{"smiles": "COc1ccc(-c2cnnc(CCCn3ccnc3-c3ccccc3)n2)cc1", "activity, negative = inhibition": "-4.95% [at 11.4 µM] (inactive)"}
{"smiles": "CC1(C)OC(C(N)=O)C(C(N)=O)O1", "note": "(stereo unspecified)", "AC50": "inactive"}
{"smiles": "COC(=O)[C@@]1(Cc2ccccc2)[C@H]2c3cc(C(=O)N4CCCC4)n(Cc4ccc(S(C)(=O)=O)cc4)c3C[C@H]2CN1C(=O)c1ccccc1", "AC50": "inactive"}
{"smiles": "CC(C)(C)c1nnc(NC(=O)c2cc(-c3ccccc3)nc3ccccc23)s1", "AC50": "inactive"}
{"smiles": "CC1(C)C(=O)NC2=C1C(=O)C(=O)c1ccccc12", "AC50": "2.51 µM (active)"}
{"smiles": "CC1=CC(=O)CC(C)(C)[C@]1(O)/C=C\\C(C)=C\\C(=O)O", "activity, negative = inhibition": "11.4% [at 11.4 µM] (inactive)"}
{"smiles": "COc1ccc2c(c1OC)C(=O)OC2[C@H]1c2c(cc3c(c2OC)OCO3)CCN1C", "note": "(stereo partly specified)", "AC50": "10 µM (active)"}
{"smiles": "O=S(=O)(/N=C(/Nc1ccc(F)cc1F)c1ccc(Cl)cc1)c1ccccc1", "AC50": "inactive"}
{"smiles": "COc1cc(CN2CCCCC2)cc2cc(C(=O)O)c(=O)oc12", "activity, negative = inhibition": "4.16% [at 11.4 µM] (inactive)"}
{"smiles": "Cc1ccc(NC(=O)C(=O)NCc2ccc(/C=C(/C#N)C(=O)NCc3cccnc3)o2)cc1", "AC50": "inactive"}
{"smiles": "CCn1c(-c2ccc3ncccc3c2)n[nH]c1=S", "AC50": "inactive"}
{"smiles": "CN(Cc1ccco1)c1ncnc2ccc(-c3ccc4c(c3)OCO4)cc12", "AC50": "1.58 µM (active)"}
{"smiles": "O=C1C2C3C=CC(CC3)C2C(=O)N1/N=C/c1ccccc1O", "note": "(stereo unspecified)", "AC50": "inactive"}
{"smiles": "O=C(c1csnn1)N1CCC[C@@]2(CCN(Cc3nccs3)C2)C1", "AC50": "5.01 µM (active)"}
{"smiles": "Cc1ccc(C(=O)COC(=O)CNC(=O)C(c2ccccc2)c2ccccc2)cc1[N+](=O)[O-]", "AC50": "inactive"}
{"smiles": "CC1=C(\\C=C/C(C)=C/C=C\\C(C)=C\\C(=O)O)C(C)(C)CCC1", "AC50": "inactive and 2 µM (active)"}
{"smiles": "NCCc1nc(-c2nc(C(=O)O)cs2)cs1", "activity, negative = inhibition": "16.3% [at 11.4 µM] (inactive)"}
{"smiles": "O=C1c2ccccc2C(Cc2ccncc2)(Cc2ccncc2)c2ccccc21", "AC50": "inactive"}
{"smiles": "CCOC(=O)C(CC)(CC)C(=O)/C=C/c1ccc(Br)cc1", "AC50": "inactive"}
{"smiles": "COc1ccc(NC(=O)N2CC3(CCN(C(=O)c4ccco4)CC3)C2)cc1", "AC50": "inactive"}
{"smiles": "COc1ccc(N2C(=O)c3ccccc3NC2c2ccc(OC)c(CSc3ccccn3)c2)cc1", "note": "(stereo unspecified)", "AC50": "inactive"}
{"smiles": "O=C(CNC(=O)c1cccs1)NCC(=O)OCc1ccc(Cl)cc1", "AC50": "15.8 µM (active)"}
{"smiles": "O=C(O)Cc1sc(-c2ccc(Cl)cc2)nc1-c1ccccc1", "AC50": "inactive"}
{"smiles": "C/C(=N/S(=O)(=O)c1ccc(Cl)c(Cl)c1)OCC(C)(C)C", "activity, negative = inhibition": "8.65% [at 11.4 µM] (inactive)"}
{"smiles": "COc1ccccc1C1/C(=C(/O)c2ccccc2)C(=O)C(=O)N1CCO", "note": "(stereo unspecified)", "AC50": "inactive"}
{"smiles": "O=C(Cn1cnc2c(oc3ccccc32)c1=O)NCc1ccco1", "AC50": "inactive"}
{"smiles": "c1ccc2c(N3CCOCC3)nc(-c3ccoc3)nc2c1", "AC50": "inactive"}
{"smiles": "CCOC(=O)N1CCC(NC(=O)CCC(=O)N2CC(C)Oc3ccc(C)cc32)CC1", "note": "(stereo unspecified)", "AC50": "inactive"}
{"smiles": "CNc1oc(-c2cccs2)nc1C#N", "AC50": "inactive"}
{"smiles": "C/C(=N/NC(=O)Cc1cccn1C)c1ccccc1", "AC50": "inactive"}
{"smiles": "O=S(=O)(/N=C(\\Sc1ccccc1)c1ccccc1)c1ccc(Cl)cc1", "AC50": "inactive"}
{"smiles": "Cn1c(=O)c2[nH]c(/N=N\\N3CCN(CCO)CC3)nc2n(C)c1=O", "activity, negative = inhibition": "3.89% [at 11.4 µM] (inactive)"}
{"smiles": "CCOC(=O)c1c(-c2ccccc2)nc2ccccn12", "AC50": "inactive"}
{"smiles": "CS(=O)(=O)N1CCC[C@@]2(CCN(C(=O)Nc3cccc(C#N)c3)C2)C1", "AC50": "inactive"}
{"smiles": "Cc1noc(N)c1C(=O)Nc1ccc(F)cc1", "AC50": "inactive"}
{"smiles": "COc1ccc(-c2cn3c(C)c(C(=O)NCCN4CCOCC4)sc3n2)cc1", "AC50": "inactive"}
{"smiles": "COc1ccc2c(Cl)cc(NC(=S)Nc3ccccc3)nc2c1", "activity, negative = inhibition": "-18.8% [at 11.4 µM] (inactive)"}
{"smiles": "COc1cccc(-c2cncnc2N(C)Cc2ccco2)c1", "AC50": "12.6 µM (active)"}
{"smiles": "O=C(c1cc(C(F)(F)F)cc(C(F)(F)F)c1)N1CCC2(CC1)CN(c1ccncc1)C2", "AC50": "inactive"}
{"smiles": "NCCNC(=O)c1ncsc1-c1cccc(F)c1", "AC50": "inactive"}
{"smiles": "CCc1ccc2c(c1)c(N=NC1=NC(=O)CS1)c(O)n2CC", "AC50": "inactive"}
{"smiles": "COc1ccc(-c2cc(C3CCN(c4cc(Cl)nc(N)n4)CC3)[nH]n2)cc1", "AC50": "inactive"}
{"smiles": "CC(C)CC(=O)N1CCC(N2CCN(c3ccccc3)CC2)CC1", "AC50": "inactive"}
{"smiles": "CCCn1nc2cc(C(=O)NCc3ccccc3OC)ccc2c1OCC", "AC50": "inactive"}
{"smiles": "COc1cc(CNCc2cccs2)ccc1OCC(N)=O", "AC50": "2 µM (active)"}
